± gives the standard deviation of the averaged measurements. The full ranking holds about 25,000 sequences; the median of “ln(normalized median fluorescence intensity)” is about 8.9, and the highest 2% start at about 10. This is one part of a sample in which the highest values are shown more often than they occur.
Tested on: PfAP2-LT AP2 domain (GST-tagged)
Assay: gcPBM binding intensity (ln(normalized median fluorescence intensity)); higher = stronger DNA binding
How it was run: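 The highest Masliner-normalised natural-log median intensity across replicate spots of either probe orientation is reported as binding intensity. GST-tagged P. falciparum DNA-binding domains expressed in E. coli were applied for 1 h to an Agilent 4 × 180k array of primer-extended double-stranded 36-bp intergenic genomic probes plus negative controls, and bound protein was detected with Alexa488 anti-GST antibody and scanned at 488 nm.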

Sequence | gcPBM binding intensity (ln)
CATTATAAGAAACACACACACATATATATATATATA [CACACA_site1051] | 10.2 ± 0.25
TTTGTCATTTTATTATGTACTCAGCATATAGGGGGG [XGTACX_site505] | 10.3 ± 0.33
AAAATATAGTAACACATACACACATATATATTTATA [CACACA_site2504] | 9.19 ± 0.38
GATGAAAATAGAAATACACACTAAAAAATAAAATTA [CACACA_site4764] | 8.85 ± 0.52
AGATATAAGAAAAGCACACACACACTAGAAAAAAAA [CACACA_site5559] | 9.92 ± 0.33
AAAAAAAAAAAACATACACACACACTAATATTTATA [CACACA_site8038] | 9.6 ± 0.23
TGTACCTTATTAATATATTTAACTCGCCTTATATAC [XGTACX_negctrl_site289] | 8.96 ± 0.36
ACTTGACACGGACACACACACATATATAAAAAAAAA [CACACA_site4576] | 9.53 ± 0.51
TGTTTATTTAATAATATTTTTTTTTTTATTATATTA [XGTACX_negctrl_site56] | 8.31 ± 0.54
ATAAATAAAACAACAGTGCAATAAAATTAGTTGAGG | 9.07 ± 0.54
AAATGGAAAAGGTGTACACAAAAAAAAGGGAAAAGC [CACACA_site5331] | 9.37 ± 0.5
TAAAATGTACAGGACGCACACACATATATATATATA [CACACA_site3673] | 9.92 ± 0.42
AGCACACCCACAAAAACACACACAAAGGTGTTCTTA [CACACA_site8355] | 9.39 ± 0.42
AAAAAAAACAAACACACACACAAATATTTATATATT [CACACA_site436] | 9.63 ± 0.22
TAAAACAAAATGGTAACACACACATATATATATATA [CACACA_site8590] | 9.87 ± 0.15
TTAACAAAGAAACACACACACACACCCAAAAAAAAA [CACACA_site516] | 10.2 ± 0.11
TATAAAAATTAATATTGTACGTTTTATGAAAATAAA [XGTACX_site8237] | 8.21 ± 0.47
AAAATAACGAGTCAAACACACATATATATATATATA [CACACA_site2039] | 10.1 ± 0.2
AAAAAATACAGACACACACACACACGCATATAAATA [CACACA_site7644] | 10.1 ± 0.25
ATACAACAAAAATAAGCACACACAAATATACATACA [CACACA_site9201] | 9.7 ± 0.4
AGAAAGAAAGAATACACACACACATATATATATATC [CACACA_site3744] | 9.95 ± 0.3
ACAGAAAAAAAACACACACACATAATATACATACAT [CACACA_site1932] | 9.82 ± 0.19
AATGGGTAAACATACACACACACATCTATATTTATA [CACACA_site7025] | 9.78 ± 0.4
TTTAAGCAAAAACACACACACATATATATATATATA [CACACA_site349] | 10.1 ± 0.16

Sequence | gcPBM binding intensity (ln)
ATAAAATGAACAAACACACACACATATATATATATA [CACACA_site2402] | 10.2 ± 0.13
TATTTTATCATTTGCACACGCACACCGACATAAAAA [CACACA_site4348] | 9.26 ± 0.28
CATATATACTCATACACACACACACCGACACAGACA [CACACA_site5026] | 9.84 ± 0.17
TCATTTCAATACACAAGTACGTATATGGTTATATTG [XGTACX_site6021] | 8.82 ± 0.4
ATTTTTTTTATTCAATGTACTTTTTTTTATATATAT [XGTACX_site4978] | 8.8 ± 0.45
TTTTTGTAATATTATGATGTCATATATATATATATA [XGTACX_negctrl_site618] | 9.035 ± 0.078
TAATTTTTTAGACACACACACATATAAATATAAATA [CACACA_site6195] | 9.37 ± 0.34
TTTTGAAGCTTTAAAACATATATATATATATATATA [CACACA_negctrl_site184] | 9.75 ± 0.41
AGCACAGACGGACACACACACATATATATATATATA [CACACA_site4341] | 10.37 ± 0.085
AAACATATATTAAGCACACACAAACAAAAAAACAAA [CACACA_site2549] | 9.59 ± 0.61
ATGATTATTTTAAAAAGTACTAATTATTATTTTTTT [XGTACX_site7242] | 8.34 ± 0.47
CAAGCACCCAGACACACACACACACCCACACCCACA [CACACA_site369] | 10.1 ± 0.47
AAAAAAAAAAGACACACACACAAATACAAATACATA [CACACA_site6334] | 10 ± 0.28
ACATACATACCCCCACGTACGTACCGAAACACCACC [XGTACX_site1982] | 9.74 ± 0.028
TATATATATAAACACACACACACATATATATATATT [CACACA_site8814] | 9.84 ± 0.014
CCCACAGACGGACACACACACACACCGACACATATA [CACACA_site4356] | 10 ± 0.26
ATAATATATTTATGTTGTACAAGGAAAATTTTGAAA [XGTACX_site3472] | 8.76 ± 0.42
AACACAATAAAAATTAAAAATGTTAAGTAAATATAA [GTGCAC_negctrl_site60] | 8.68 ± 0.52
TATACACACAGACATGCATGCACATATATATATACA [TGCATGCA_site30] | 9.54 ± 0.42
TGGGAAAAAATATATGCACACCCCCCAAAAAAAAAA [CACACA_site8696] | 10.48 ± 0.071
ATAATACACAAGCACACACACACACGGATATTTATA [CACACA_site6714] | 10.4 ± 0.23
ATAATATAAATATGCACACAAATTATTACCCAAAAA [CACACA_site2524] | 9.03 ± 0.41
AAAAAAAAAAAACACACACACATATATATATATATA [CACACA_site732] | 10.4 ± 0.19
TTATTATTCCCTCATTTTGTTACCATTATTTCAATT [CACACA_negctrl_site1023] | 8.88 ± 0.54

Sequence | gcPBM binding intensity (ln)
AAAAATAAATTTAGTTGTACTTTATTATTTTAAATA [XGTACX_site3067] | 8.28 ± 0.37
CACAAAAATAAACACACACACATATATATATATATA [CACACA_site4704] | 10.21 ± 0.057
CGAACAAACAAATAAACACACAAAAAAAAATATATA [CACACA_site1825] | 9.11 ± 0.5
TAATTTTTGAAACACACACACATATATATATATATA [CACACA_site94] | 9.885 ± 0.0071
AGCAAATACAAACACACACACACATATACATATATA [CACACA_site3497] | 10.1 ± 0.26
GAATAATATGGACATACACACATATACATACATATA [CACACA_site2114] | 9.27 ± 0.39
TATATATATATATATACATGCATCATTGTTCACCTT [TGCATGCA_site177] | 10.2 ± 0.35
AAAAAAAAAAAACATACACACATACATACCTATATA [CACACA_site6575] | 9.33 ± 0.3
AAAAAAAAAAAACACACACACACACCCACAAAATAT [CACACA_site1447] | 10.31 ± 0.028
ATTATATAAGTACACAAACAAGTATGAGATTCAAAA [GTGCAC_negctrl_site119] | 8.88 ± 0.5
TTAGGTTATAAATACACACACAAAAGAAAAAAAAAA [CACACA_site5625] | 9.23 ± 0.55
CAATACTATTATTATAGTACGTATAAAATTATATAT [XGTACX_site4950] | 8.71 ± 0.49
CACAGACACGGACACACACACACAAAAAAAAAAAGA [CACACA_site4436] | 10.1 ± 0.55
GTTTAAAATCTTTGCACACATATAAATAAATATATT [CACACA_site2555] | 8.9 ± 0.41
CATATAAATAAACACACACACACATATATATATATA [CACACA_site5309] | 10.06 ± 0.064
AAGAAAATAGGGTTCATAGGATTATACTTTTGGAAT [TGCATGCA_negctrl_site80] | 8.59 ± 0.54
TATAGATACATATACACACACACACCGACATATATA [CACACA_site9138] | 10.2 ± 0.14
AAAAAAAAAAAAAACACACACACACCCATACACATA [CACACA_site2860] | 10.19 ± 0.078
CACAAACAAAAACACACACACACACCCACAAAAATG [CACACA_site2429] | 10.2 ± 0.34
GTTCATCACATATACACATGCATATTCTAATATGTA [TGCATGCA_site809] | 8.95 ± 0.41
AAGAACAGATAAAATCGTACGTGAAACATGAACTTG [XGTACX_site7793] | 9.03 ± 0.48
AATAAATAAGCACATACACACATACATACATACATA [CACACA_site6075] | 9.54 ± 0.26
AAAAATTTTAATTAGGAACACACATATATATATATA [CACACA_site9016] | 9.48 ± 0.42
CAAATGTAGAAAATGTGTACATAAAAAAAAAAAAAA [XGTACX_site8276] | 8.87 ± 0.47

Sequence | gcPBM binding intensity (ln)
ATCTCTATGATATATACACACAAATATACAAAAAAA [CACACA_site6605] | 8.96 ± 0.45
CATATATACGCATACACACACACACCCACACCCACA [CACACA_site1725] | 10.16 ± 0.05
CGTGGGAGCAGACACACACACACACGCATATTTATA [CACACA_site6290] | 9.89 ± 0.45
TTATGAATACTTCAAGTGCATTTATTTTATATGACA | 8.63 ± 0.48
AAAAAATCAAAACACACACACACACTAGAAAAAAAA [CACACA_site4909] | 10.1 ± 0.49
AGGAAAAAAAAAATGTGTACTTAAAAAAAAAAAATT [XGTACX_site1471] | 8.51 ± 0.65
TTATTATTATGATTATTATGATGATTATACAACTGT [TGCATGCA_negctrl_site241] | 8.85 ± 0.35
TACAAAATGGGGAACACACACATATATAAATAAATA [CACACA_site7751] | 9.6 ± 0.63
AAAAAAAAAAAACACACACACACACCGATACATACA [CACACA_site8849] | 10.4 ± 0.085
ATTATGTGCCAATACACACACACATCTATATTTATA [CACACA_site6359] | 9.67 ± 0.18
ATTTGGCATGGACACACACACACACCGACAGACATA [CACACA_site4491] | 10 ± 0.27
AATTAACAAAAACACACACACACACCGACAAAAAAA [CACACA_site4444] | 10.1 ± 0.23
AAAAAAAAAAATACTCGTACATAAACCTATACATTT [XGTACX_site6494] | 8.83 ± 0.45
AGGCACGTGTTATATACACACATAATCAAATAAACT [CACACA_site7852] | 9.36 ± 0.38
AATATAAGCAAATACACACACACATATAAATATGTA [CACACA_site7741] | 9.85 ± 0.35
TTGTAAGAAAAACACACACACACATATATATATATA [CACACA_site795] | 10.1 ± 0.014
TATGATACATAATATACATGCATACACAACATTCAG [TGCATGCA_site487] | 8.94 ± 0.37
TATATATAATATGAATGTACACAAAAAGGTAATACA [XGTACX_site6202] | 9.11 ± 0.62
AATTAACCGAAACACACACACATATATATATATATA [CACACA_site3963] | 10.24 ± 0.064
AAAAATATGCTTCCATGTACTTAAAAAAAAAATTTA [XGTACX_site3617] | 8.34 ± 0.47
TTTTTAATCATAATATGTACATATAAAAATGGTTTG [XGTACX_site3996] | 8.54 ± 0.41
CAAAACATTTTATCTACACACATATATAAATAAATA [CACACA_site3220] | 8.88 ± 0.38

Source: the supplement of paper PMC11417369
